The assay relates to primary human hepatic stellate cells (donor 1). Kind of assay: scaled lipid accumulation score (0 = DMSO-like, 1 = nortriptyline-like); higher = stronger HSC inactivation (lipid re-accumulation), active = hit call of the paper. As to conditions: 48 h.
[1] abbreviates: library stock concentration: 1 mM.
Where [2] appears, read: library stock concentration: 6.4 mM.
The mark [3] stands for this setting: library stock concentration: 10 mM.
[4] abbreviates: library stock concentration: 3.33 mM.
Where [5] appears, read: library stock concentration: 5.2 mM.
Setting [6] is: library stock concentration: 400 uM.
Where [7] appears, read: library stock concentration: 2 mM.
Setting [8] is: library stock concentration: 80 uM.

From the supplement of paper PMC9135407 come the findings set out here.

Where “and” joins values, the source holds several entries; their conditions need not be identical. Equal values may be shown once. Where a name gives a salt, the structure may show the parent alone. Screen size: about 5,800 compounds; about 620 (11%) showed activity. This excerpt belongs to a sample that is enriched for actives. Unmarked numbers belong to inactive results.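 Rule for the calls: active = score above a cut-off or among the top three wells of a plate; in these data no inactive exceeds 0.85.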

As for `CC/C=C\C/C=C\C/C=C\CCCCCCCC(=O)N[C@@H](Cc1ccc(O)cc1)C(=O)O` [N-(.alpha.-Linolenoyl) Tyrosine], under setting [1], the “scaled lipid accumulation score” value was not above 0.
In the case of `CCCCC/C=C\C=C\CCCCCCCCC(=O)O` [10(E),12(Z)-Conjugated Linoleic Acid], under setting [1], the “scaled lipid accumulation score” value is 0.069.
On the same count and under the same terms, in the case of `CCC=CCC=CCC=CCC=CCCCCC(=O)OCC` [Stearidonic Acid ethyl ester] it was not above 0; in that of `CC(=O)N[C@@H](CSC/C=C(\C)CC/C=C(\C)CC/C=C(\C)CCC=C(C)C)C(=O)O` [N-acetyl-S-geranylgeranyl-L-Cysteine], ≤ 0 and ≤ -0.021.
Consider `Clc1ccc2c(c1)CCc1cccnc1C2=C1CCNCC1` [Desloratidine], for which the “scaled lipid accumulation score” value under setting [2] was 0.46.
As for `CCOC(=O)N1CCC(=C2c3ccc(Cl)cc3CCc3cccnc32)CC1` [Loratidine], the “scaled lipid accumulation score” value under setting [3] was 0.128.
`Cc1cccc(CN2CCN(C(c3ccccc3)c3ccc(Cl)cc3)CC2)c1` (stereo not drawn) [Meclizine hydrochloride]: the “scaled lipid accumulation score” value under setting [3] is 0.376 and 0.485.
Take `Cc1cncc(CN2CCC(=C3c4ccc(Cl)cc4CCc4cccnc43)CC2)c1` [Rupatadine Fumarate]: the “scaled lipid accumulation score” value under setting [4] is 0.371.
For the compound `CCOC(=O)N1CCC(=C2c3ccc(Cl)cc3CCc3cccnc32)CC1` [Loratadine], the “scaled lipid accumulation score” value is not above 0 under setting [4]; not above 0 under setting [5]; ≤ 0 and 0.008 under setting [3].
As to `C(=C(\CCNC1)/C1)(/c2c(cccn2)CC3)\c(ccc(Cl)c4)c34` [Desloratadine], the “scaled lipid accumulation score” value under setting [2] is 1.03 (active).
Turning to `CCOC(=O)N1CCC(=C2c3ccc(Cl)cc3CCc3cccnc32)CC1`, the “scaled lipid accumulation score” value under setting [3] is not above 0.
`Cc1cccc(CN2CCN(C(c3ccccc3)c3ccc(Cl)cc3)CC2)c1` (stereo not drawn) [Meclozine dihydrochloride]: the “scaled lipid accumulation score” value is 0.368.
With `Clc1ccc2c(c1)CCc1cccnc1C2=C1CCNCC1`, the “scaled lipid accumulation score” value under setting [3] was 1.52 (active).
For the compound `Cc1cncc(CN2CCC(=C3c4ccc(Cl)cc4CCc4cccnc43)CC2)c1.O=C(O)C=CC(=O)O` [Rupatadine Fumarate], under setting [3], the “scaled lipid accumulation score” value was 0.862 (active).
`Clc1ccc2c(c1)CCc1cccnc1C2=C1CCNCC1` [Desloratadine]: the “scaled lipid accumulation score” value is 0.268 under setting [4] and 0.837 under setting [3].
In the case of `CCCCC/C=C/C/C=C/C/C=C/C/C=C/CCCC(=O)Oc1ccc2ccc(=O)oc2c1` [7-hydroxycoumarinyl Arachidonate], the “scaled lipid accumulation score” value under setting [1] was not above 0.
For the compound `CC(C)(C)c1nc2c3cc[nH]c(=O)c3c3cc(F)ccc3c2[nH]1` [Merck -5 (10 mM)], under setting [3], the “scaled lipid accumulation score” value was 0.114.
`CC(C)(C)c1nc2c3cc[nH]c(=O)c3c3cc(F)ccc3c2[nH]1` [Merck -5 (0.4 mM)]: the “scaled lipid accumulation score” value under setting [6] was not above -0.005.
In the case of `CC(C)(C)c1nc2c3cc[nH]c(=O)c3c3cc(F)ccc3c2[nH]1` [Merck -5 (2 mM)], the “scaled lipid accumulation score” value under setting [7] is not above -0.005.
As for `CC(C)(C)c1nc2c3cc[nH]c(=O)c3c3cc(F)ccc3c2[nH]1` [JAK Inhibitor I], the “scaled lipid accumulation score” value under setting [4] was not above 0.
`COc1ccc2c(c1)c(CC(=O)NCCc1ccccc1)c(C)n2C(=O)c1ccc(Cl)cc1` [N-(2-phenylethyl)-Indomethacin amide]: the “scaled lipid accumulation score” value under setting [1] was 0.049.
For `O=c1ncn2nc(Sc3ccc(F)cc3F)ccc2c1-c1c(Cl)cccc1Cl`, the “scaled lipid accumulation score” value was 0.019 under setting [8]; 0.039 under setting [6]; 0.129 under setting [7]; 0.019 under setting [4]; ≤ 0 and 0.119 under setting [3].
On to `C[C@@H](O)[C@H]1C(=O)N2C(C(=O)OCOC(=O)C(C)(C)C)=C(SC3CN(C4=NCCS4)C3)[C@H](C)[C@H]12` [Tebipenem Pivoxil], for which the “scaled lipid accumulation score” value under setting [4] is not above 0 and the “scaled lipid accumulation score” value under setting [3] is not above 0.
For the compound `O=P(O)(O)O[C@H]1[C@@H](O)[C@H](O)[C@@H](OP(=O)(O)O)[C@H](OP(=O)(O)O)[C@H]1O` [D-myo-Inositol-2,4,5-triphosphate (sodium salt)], the “scaled lipid accumulation score” value under setting [1] is not above 0.
On to `O=C1C(Cl)=C(N2C(=O)CCC2=O)C(=O)c2ccccc21` [MEK Inhibitor II], for which the “scaled lipid accumulation score” value under setting [4] was 0.073.
With `CCCCCCCCCCCCCC(=O)OCC` [Myristic Acid ethyl ester], the “scaled lipid accumulation score” value under setting [1] is 0.028.
As to `COc1cc2ncnc(Nc3ccc(Cl)cc3F)c2cc1OC`, the “scaled lipid accumulation score” value under setting [4] was not above 0; the “scaled lipid accumulation score” value under setting [3] is ≤ 0 and ≤ -0.001.
In the case of `COc1cc2c(Nc3ccc(Br)cc3F)ncnc2cc1OCC1CCN(C)CC1` [Vandetanib  (ZD6474, Zactima) (2 mM)], the “scaled lipid accumulation score” value under setting [7] is 0.855 (active).
Regarding `COc1cc2ncnc(Nc3ccc(O)c(Br)c3)c2cc1OC` [JAK3 Inhibitor II], the “scaled lipid accumulation score” value under setting [4] is not above 0.
Turning to `COc1cc2/c(=N/c3ccc(Br)cc3F)nc[nH]c2cc1OCC1CCN(C)CC1` [Vandetanib], the “scaled lipid accumulation score” value reads like this: under setting [8], 0.09; under setting [6], 0.381.
Take `COc1cc2c(Nc3ccc(Br)cc3F)ncnc2cc1OCC1CCN(C)CC1` [Vandetanib]: the “scaled lipid accumulation score” value is, setting by setting: under setting [7], 1.27 (active); under setting [3], 1.66 (active).
For the compound `COc1cc2/c(=N/c3ccc(Br)cc3F)nc[nH]c2cc1OCC1CCN(C)CC1` [Vandetanib (ZD6474)], under setting [3], the “scaled lipid accumulation score” value was 0.754.
For the compound `COc1cc2c(Nc3ccc(Br)cc3F)ncnc2cc1OCC1CCN(C)CC1` [Vandetanib (ZD6474)], under setting [4], the “scaled lipid accumulation score” value was 1.18 (active).
As to `COc1cc2/c(=N/c3ccc(Br)cc3F)nc[nH]c2cc1OCC1CCN(C)CC1` [Vandetanib  (ZD6474, Zactima) (10 mM)], under setting [3], the “scaled lipid accumulation score” value was 0.445.
Take `C=CC(=O)N1CCC(Oc2cc3c(Nc4ccc(Cl)c(Cl)c4F)ncnc3cc2OC)CC1` [Poziotinib]: the “scaled lipid accumulation score” value under setting [8] was 0.111, the “scaled lipid accumulation score” value under setting [6] was 0.281, the “scaled lipid accumulation score” value under setting [7] is 0.059 and the “scaled lipid accumulation score” value under setting [3] was 0.72.
As for `COc1cc2ncnc(Nc3ccc(O)c(Br)c3)c2cc1OC`, the “scaled lipid accumulation score” value was not above 0 under setting [4] and not above 0 under setting [3].
Consider `COc1cc2c(Nc3ccc(Br)cc3F)ncnc2cc1OCC1CCN(C)CC1` [Vandetanib  (ZD6474, Zactima) (0.4 mM)], for which, under setting [6], the “scaled lipid accumulation score” value was 1.1 (active).
As to `COc1c2ccoc2nc2c(OC)c(OCC(O)C(C)(C)O)ccc12` (stereo not drawn) [Evoxine], the “scaled lipid accumulation score” value was not above 0.
As to `COc1ccc(CCN(C)CCCC(C#N)(c2ccc(OC)c(OC)c2)C(C)C)cc1OC` (stereo not drawn) [Verapamil hydrochloride], the “scaled lipid accumulation score” value under setting [3] is 0.587.
Regarding `COc1ccc(CCN(C)CCCC(C#N)(c2ccc(OC)c(OC)c2)C(C)C)cc1OC` (stereo not drawn) [Verapamil], under “library stock concentration: 4.4 mM”, the “scaled lipid accumulation score” value is 0.416.
Turning to `COc1ccc(CCN(C)CCCC(C#N)(c2ccc(OC)c(OC)c2)C(C)C)cc1OC` (stereo not drawn) [Verapamil HCl], the “scaled lipid accumulation score” value was 0.332 under setting [4] and 0.536 under setting [3].
For the compound `COc1ccc(CCN(C)CCCC(C#N)(c2ccc(OC)c(OC)c2)C(C)C)cc1OC` (stereo not drawn) [Verapamyl hydrochloride], the “scaled lipid accumulation score” value was 0.545.
Take `O=C(O)Cc1c2ccccc2n2c1[nH]c(=O)c1ccccc12`: the “scaled lipid accumulation score” value is not above -0.001 under setting [8], not above -0.001 under setting [6], not above -0.001 under setting [7] and not above -0.001 under setting [3].
`CCCCC[C@H](O)/C=C/[C@H]1C(=O)C[C@H](O)[C@@H]1C/C=C\CCCC(=O)OC` [Prostaglandin D2 methyl ester]: the “scaled lipid accumulation score” value under setting [1] is not above 0.
Regarding `CNCc1cc(-c2ccccc2F)n(S(=O)(=O)c2cccnc2)c1`, the “scaled lipid accumulation score” value reads like this: under setting [4], 0.046; under setting [3], 0.471.
On to `CC(C)=CCC/C(C)=C/CC/C(C)=C/CC[C@]1(C)CCc2c(C)c(O)c(C)c(C)c2O1` [.alpha.-Tocotrienol], for which, under setting [1], the “scaled lipid accumulation score” value was 0.026.
On to `CCCc1c(OCC(O)COc2ccc3c(=O)cc(C(=O)O)oc3c2CCC)ccc(C(C)=O)c1O` (stereo not drawn), for which, under setting [3], the “scaled lipid accumulation score” value was not above -0.001.
Consider `c1ccc2[nH]cnc2c1` [DRB (Benzimidazole)], for which the “scaled lipid accumulation score” value (library stock concentration: 15.7 mM) was 0.081.
On to `Clc1ccc(C2(c3ccc(-c4cn[nH]c4)cc3)CCNCC2)cc1` [listing 1 of 3 here], for which the “scaled lipid accumulation score” value under setting [4] was 1.22 (active).
For the compound `Clc1ccc(C2(c3ccc(-c4cn[nH]c4)cc3)CCNCC2)cc1` [listing 2 of 3 here], the “scaled lipid accumulation score” value by setting is: under setting [7], 0.95 (active); under setting [3], 1.16 (active).
In the case of `Clc1ccc(C2(c3ccc(-c4cn[nH]c4)cc3)CCNCC2)cc1` [listing 3 of 3 here], the “scaled lipid accumulation score” value under setting [8] was 0.375, the “scaled lipid accumulation score” value under setting [6] is 0.622 and the “scaled lipid accumulation score” value under setting [3] is 0.425.
Regarding `C[n+]1ccccc1C=NO` [Pralidoxime mesylate], the “scaled lipid accumulation score” value under setting [3] was 0.016.
For `O=C1C2CC3CC1CC(O)(C3)C2`, the “scaled lipid accumulation score” value under setting [3] was 0.163.
On the same count and under the same terms, in the case of `N[C@H](C(=O)O)[C@H]1C[C@@H]1C(=O)O` [(2S,1'S,2'S)-2-(carboxycyclopropyl)glycine] it was 0.17.
Consider `COC(=O)C1=C(C)NC(C)=C(C(=O)OCCSc2ccccc2)C1C` (stereo not drawn), for which the “scaled lipid accumulation score” value was 0.111 under setting [3] and 0.203 (library stock concentration: 13.8 mM).
For the compound `CCOC(=O)C1=C(COCCN)NC(C)=C(C(=O)OC)C1c1ccccc1Cl` (stereo not drawn) [Amlodipine besylate], under “library stock concentration: 3.5 mM”, the “scaled lipid accumulation score” value is not above 0.
Regarding `CCOC(=O)C1=C(COCCN)NC(C)=C(C(=O)OC)C1c1ccccc1Cl` (stereo not drawn) [Amlodipine], the “scaled lipid accumulation score” value was 0.492 under setting [4], not above -0.006 (library stock concentration: 4.9 mM) and 0.33 under setting [3].
In the case of `CCCC(=O)OCOC(=O)C1=C(C)NC(C)=C(C(=O)OC)C1c1cccc(Cl)c1Cl` (stereo not drawn) [Clevidipine Butyrate], the “scaled lipid accumulation score” value reads like this: under setting [4], not above 0; under setting [3], not above 0.
For `CCO/C(O)=C1\C(C)=NC(c2ccccc2)=C(C(=O)OCc2ccc([N+](=O)[O-])cc2)C1C#Cc1ccccc1` (stereo not drawn), under setting [3], the “scaled lipid accumulation score” value was not above 0.
As to `CCOC(=O)C1=C(COCCN)NC(C)=C(C(=O)OC)C1c1ccccc1Cl.O=S(=O)(O)c1ccccc1` (stereo not drawn) [Amlodipine besylate], the “scaled lipid accumulation score” value under setting [3] was 1.02 (active).
For the compound `CCO/C(O)=C1\C(COCCN)=NC(C)=C(C(=O)OC)C1c1ccccc1Cl` (stereo not drawn), the “scaled lipid accumulation score” value under setting [3] was 1.38 (active).
As for `CCOC(=O)C1=C(C)NC(C)=C(C(=O)OC)C1c1cccc(Cl)c1Cl` (stereo not drawn) [Felodipine] [listing 1 of 2 here], the “scaled lipid accumulation score” value is 0.05. For the same compound, the “scaled lipid accumulation score” value under setting [4] is not above 0. The “scaled lipid accumulation score” value under setting [5] was 0.028. Moreover, the “scaled lipid accumulation score” value under setting [3] is not above 0.
On to `CCOC(=O)C1=C(C)NC(C)=C(C(=O)OC)C1c1cccc(Cl)c1Cl` (stereo not drawn) [Felodipine] [listing 2 of 2 here], for which the “scaled lipid accumulation score” value under setting [3] is 0.931 (active).
